The list is not random: actives were taken first. Their share in the collection is about 3.2%.
SMARCA2 act – increases SMARCA2 function in MMTV reporter cells. 370,000 tested, 1% active. activation, % at 9.1 µM. AID 652017. MG213 cells, MMTV-luciferase reporter, dexamethasone, overnight; in the data active = activation above about 7.8%;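 also: 0% = vehicle wells and 100% = reference activator wells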
Rtt109 Vps75 – blocks Candida albicans Rtt109/Vps75 acetyltransferase activity | purified Rtt109/Vps75, ThioGlo CoA-SH fluorescence, 4 h | 330,000 tested, 0.16% active | inhibition, % at 34.9 µM | Q5AAJ8 | AID 540336;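 active = inhibition of at least 50% in every replicate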
Dyrk1A ADPGlo – Dyrk1A (rat) kinase inhibition; AID 504441; 310,000 tested, 0.43% active; inhibition, % at 12.5 µM; ADP-Glo luminescence, NFATc1 peptide; in the data active = inhibition above about 50%;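 also: plate controls were vehicle with enzyme for no effect and no enzyme for full effect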
CDK5 inh – blocks human CDK5/p35 kinase activity; Recombinant CDK5/p35, ADP-Glo luminescence, 60 min; inhibition, % at 10 µM; 330,000 tested, 0.01% active; AID 488839;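 active = highest replicate inhibition of at least 50% and at least 75% of replicates reaching 50%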;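 also: plate controls were DMSO neutral control for no effect and GW8510 at 10 µM for full effect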
Target sequence (Q00535 whole entry, looked up): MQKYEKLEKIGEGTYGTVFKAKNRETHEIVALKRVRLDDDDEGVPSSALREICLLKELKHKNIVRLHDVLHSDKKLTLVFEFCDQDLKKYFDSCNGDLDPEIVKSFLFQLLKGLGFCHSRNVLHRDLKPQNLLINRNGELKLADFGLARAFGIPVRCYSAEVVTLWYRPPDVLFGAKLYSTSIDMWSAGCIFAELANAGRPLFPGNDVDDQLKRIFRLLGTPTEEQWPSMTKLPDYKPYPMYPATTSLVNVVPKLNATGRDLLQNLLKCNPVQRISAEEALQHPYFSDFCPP
Target sequence (Q15078 whole entry, looked up): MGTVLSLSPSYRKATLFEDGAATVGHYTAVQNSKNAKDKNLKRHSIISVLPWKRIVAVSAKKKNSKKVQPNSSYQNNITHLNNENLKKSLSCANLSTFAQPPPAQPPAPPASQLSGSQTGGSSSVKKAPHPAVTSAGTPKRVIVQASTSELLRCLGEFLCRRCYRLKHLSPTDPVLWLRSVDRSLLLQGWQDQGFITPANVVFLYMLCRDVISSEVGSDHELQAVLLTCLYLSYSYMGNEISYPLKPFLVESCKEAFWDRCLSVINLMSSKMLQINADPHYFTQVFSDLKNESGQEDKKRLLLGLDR
dFosB activator – mouse delta FosB homodimer activation | P13346 | purified delta FosB, TAMRA-CDK5 oligo fluorescence polarization; percent of positive-control signal above neutral wells | activation, % at 25 µM | 340,000 tested, 0.99% active | AID 493131;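 active = mean activation above about 17%, with every replicate also reaching it, limit read from the data, passing the limit was not always enough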
esBAF inh – inhibitors of esBAF chromatin remodeling in mouse ES cells | AID 602393 | Bmi1-luciferase knock-in reporter, 24 h; 100% = twice the neutral-well signal | reporter increase, % at 12.5 µM | 350,000 tested, 2% active; in the data active = activation above about 40%;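 also: 0% = median of the plate's neutral control wells and 100% = double that signal; a rise in the Bmi1 reporter signal indicates esBAF inhibition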
* hit, by the source's call; ? = inconclusive; . = no result given; ! = repeats disagree.

SMILES	SMARCA2 act	Rtt109 Vps75	Dyrk1A ADPGlo	CDK5 inh	dFosB activator	esBAF inh
NC(=O)c1ccc(NC(=O)C2CCCO2)cc1 (stereo unspecified)	0	5	-51	0	3	-2
O=C(Cc1ccccc1)N[C@@H]1CC[C@H](CC(=O)N2CCOCC2)O[C@H]1CO	.	.	.	.	.	-6
CC(=O)Nc1cc2c(cc1NC(=O)Cn1nc(-c3ccc4c(c3)OCCO4)ccc1=O)OCCO2	0	1	0	0	-4	-5
CCCN1C[C@H](C)[C@@H](OC)CN(C)C(=O)c2cc(NC(=O)c3cccc(F)c3)ccc2OC[C@H]1C	.	.	.	.	.	-1
C/C=C/c1cnc2c(c1)C(=O)N([C@H](C)CO)C[C@H](C)[C@H](CN(C)S(=O)(=O)c1ccc(OC)cc1)O2	.	.	.	.	.	3
C[C@@H]1CN([C@@H](C)CO)C(=O)Cc2cc(NC(=O)c3ccncc3)ccc2O[C@@H]1CN(C)Cc1ccc(C(=O)O)cc1	.	.	.	.	.	1
C[C@@H]1CN([C@H](C)CO)C(=O)Cc2cc(NC(=O)CCCCCC(=O)Nc3ccccc3N)ccc2O[C@@H]1CN(C)C(=O)NC1CCCCC1	.	.	.	.	.	-1
CCOC(=O)CN1C(=O)S/C(=C\c2ccc(-c3ccc(C(=O)O)c(Cl)c3)o2)C1=O	-2	10	5	0	-1	0
C[C@@H]1CN([C@@H](C)CO)C(=O)Cc2cc(NC(=O)Nc3ccc(C(F)(F)F)cc3)ccc2O[C@@H]1CN(C)S(=O)(=O)c1ccc(F)cc1	.	.	.	.	.	0
CN(C)CCCN(C(=O)COc1ccc(Cl)cc1)c1nc2cc3c(cc2s1)OCO3	0	6	3	-1	39*	2
Cc1ccccc1NC(=O)Cc1nc(COC(=O)c2cc(Br)ccc2O)cs1	-2	4	.	-2	?	4
N/C(=N\OC(=O)COc1ccc2ccccc2c1)c1ccccn1	6	3	16	-3	-5	103*
COc1ccc(CCN2CCCC(CN(C)C(=O)c3cc(C)oc3C)C2)cc1 (stereo unspecified)	7.8*	13	-1	1	-5	72*
Cc1ccc2nc(NC(=O)CCNS(=O)(=O)c3cccs3)sc2c1	-1	1	29	2	12	70*
O=C(COc1ccccc1F)N/N=C1\CCCc2ccccc21	2	-6	3	-2	3	61*
COC(C(=O)N1CCC(n2nccc2NC(=O)C2CC2)CC1)c1ccccc1 (stereo unspecified)	3	2	.	.	5	44*
Nc1c(-c2ccccc2)cnc2c(-c3ccccc3)cnn12	7	15	0	1	-6	-55
C[C@@H]1CN([C@H](C)CO)C(=O)c2cc(NC(=O)C3CCCCC3)ccc2O[C@@H](C)CCCCO[C@@H]1CN(C)C(=O)NC1CCCCC1	.	.	.	.	.	-6
COc1ccc2c(ccc[n+]2CC(=O)c2ccccc2)c1	-1	9	-6	0	-7	2
COc1ccc(/C=C/C(=O)NC(=S)Nc2ccc(S(=O)(=O)N=C(N)N)cc2)cc1OC	4	18	3	1	63*	-2
Cn1ccs/c1=N\C(=O)Nc1ccccc1	4	-8	-3	0	-9	56*
C[C@@H]1CCCCO[C@H](CN(C)Cc2ccc3c(c2)OCO3)[C@@H](C)CN([C@@H](C)CO)C(=O)c2cc(NC(=O)C3CCCCC3)ccc2O1	.	.	.	.	.	2
NC(=O)c1ccccc1OCC(=O)Nc1ccc2c(c1)CCC2	0	-4	.	0	3	97*
C[C@H](CO)N1C[C@H](C)[C@@H](CN(C)C(=O)Nc2ccc(F)cc2)Oc2ccc(NC(=O)CCC(F)(F)F)cc2CC1=O	.	.	.	.	.	0
CNC[C@H]1Oc2c(NS(=O)(=O)c3ccc(C)cc3)cccc2C(=O)N([C@H](C)CO)C[C@H]1C	.	.	.	.	.	0
SMILES	SMARCA2 act	Rtt109 Vps75	Dyrk1A ADPGlo	CDK5 inh	dFosB activator	esBAF inh
Clc1cc(Cl)c2nc(N3CCOCC3)sc2c1	5	-5	-1	0	-9	61*
Cc1noc(C)c1S(=O)(=O)Nc1ccc2c(c1)C(=O)N([C@@H](C)CO)C[C@@H](C)[C@H](CN(C)CC1CC1)OCCCC[C@H](C)O2	.	.	.	.	.	-2
CCN1CCN(Cc2ccccc2NC(=O)Nc2ccc(C)cc2)CC1	8	-2	5	1	0	43*
C[C@@H]1CN([C@@H](C)CO)C(=O)c2cccc(NS(C)(=O)=O)c2O[C@H]1CN(C)Cc1ccncc1	.	.	.	.	.	0
CC(C)NC(=O)N(C)C[C@H]1Oc2ncc(C#CC3CCCCC3)cc2C(=O)N([C@@H](C)CO)C[C@H]1C	.	.	.	.	.	3
CN1C(=O)c2cc(NC(=O)C3CCOCC3)ccc2OC[C@@H]2O[C@@H](CC(=O)NC3CCCC3)CC[C@H]21	.	.	.	.	.	2
CCC(=O)Nc1ccc2c(c1)OC[C@H](C)N(CC1CCCCC1)C[C@H](C)[C@@H](OC)CN(C)C2=O	.	.	.	.	.	5
O=c1c2c3c(sc2nc2n1CCCCC2)CCCCC3	.	5	1	0	-4	62*
CCc1ccc(CNc2ccc3c(c2)ncn3C(C)(C)C)cc1	-1	7	4	2	-7	51*
CN(C)c1ccc(C(=O)OCc2ccccc2)cc1	-1	-2	5	1	8	50*
N#Cc1nc(COc2cccc(Cl)c2)oc1NCc1ccco1	5	3	-9	1	-6	51*
C[C@@H]1CN([C@H](C)CO)C(=O)c2cccc(NC(=O)C3CCCCC3)c2O[C@@H]1CN(C)Cc1ccc2c(c1)OCO2	.	.	.	.	.	-2
O=C(C[C@@H]1C[C@H]2c3cc(NC(=O)NC4CCCC4)ccc3O[C@H]2[C@H](CO)O1)NCc1ccc(-c2ccccc2)cc1	.	.	.	.	.	6
Cc1cc(/C=C(/C#N)C(=O)Nc2ccccc2)c(C)n1-c1cccnc1	1	1	4	0	-6	44*
Cc1cccc(C(=O)Nc2sc3c(c2C(=O)O)CCCC3)c1	0	7	-3	1	3	72*
Cc1sc2c3ccsc3ccc2[n+]1C	3	115*	-3	2	-5	.
O=C(/C=C/c1ccccc1)Nc1ccc(N2CCCCC2)cc1	1	0	-5	-3	-5	62*
O=C(NCc1ccccc1)c1cc(-c2ccco2)on1	2	-3	-1	-1	7	42*
COc1ccccc1CC(=O)Nc1ccc(NC(=O)c2cccs2)cc1	1	-8	-2	-3	17*	12
Cn1cnc2cc(NCc3ccccc3Cl)ccc21	4	-2	0	1	-6	51*
Cc1ccc([C@H]2C[C@@H](O)[C@H](n3cc(C4CC4)nn3)CN2CC2CCCCC2)cc1	7.8*	.	.	.	.	-1
Cc1c(C(=O)Nc2ccc(S(=O)(=O)N(C)C3CCN(C)CC3)cc2)oc2ccccc12	1	26	16	-3	-44	-8
CC(C)NC(=O)Nc1ccc2c(c1)C(=O)N([C@@H](C)CO)C[C@@H](C)[C@@H](CN(C)C(=O)Nc1ccccc1)O2	.	.	.	.	.	-2
